Data taken from PubChem BioAssay (EPA / NIEHS).
Calls of active or inactive are those of the source. The calls were made as follows: active = hit-call score of the fitted dose curve at least 0.9, where 1 is the maximum; inactive = score below 0.9.

Assay: Tanguay_ZF_120hpf_ANY: Oregon State University Tanguay Lab 120 Hour Post-fertilization zebrafish Assay for Any Mortality and Malformation (AID 2284404)
Procedure: Tanguay_ZF_120hpf is a whole embryo, multiplexed endpoint assay using zebrafish larvae exposed for 120 hours post fertilization on a 96-well plate.Tanguay_ZF_120hpf_ANY is one of one assay component(s) measured or calculated from the Tanguay_ZF_120hpf assay. It is designed to make measurements of developmental malformations and mortality as detected with brightfield microscopy and combines scoring from 13 other assay components measuring more specific morphologies.Data from the assay component Tanguay_ZF_120hpf_ANY was analyzed into 1 assay endpoints. This assay endpoint, Tanguay_ZF_120hpf_ANY, was analyzed in the positive analysis fitting direction relative to DMSO as the negative control and baseline of activity. Using a type of morphology reporter, gain-of-signal activity can be used to understand changes in developmentals as they relate to the whole embryo. To generalize the intended target to other relatable targets, this assay endpoint is annotated to the zebrafish development intended target family, where the subfamily is embryonic morphogenesis and mortality.
Zebrafish husbandry: Tropical 5D wild-type adult zebrafish were housed in at an approximate density of 1000 per 100 gallon tank at the Sinnhuber Aquatic Research Laboratory, Oregon State University, Corvallis, OR. Each tank was kept at standard laboratory conditions of 28C on a 14-h light/10-h dark photoperiod in fish water consisting of reverse osmosis water supplemented with a commercially available salt (Instant Ocean). Spawning funnels were placed into the tanks the night prior, and embryos were collected and staged. To increase bioavailability, the chorion was enzymatically removed using pronase (63.6mg/ml, >/= 3.5U/mg, Sigma-Aldrich: P5147) at 4 hours post fertilization (hpf) using a custom automated dechorionator.Chemical exposures: Six hpf dechorionated embryos were placed 1 embryo per well in a 96-well plate prefilled with 90 ul of EM using automated embryo placement systems (AEPS). Ten microliters of each row of dilution plate 2 was added to 2 exposure plates. The final DMSO concentration used was 0.64% (vol/vol). Thirty-two embryos were also exposed to 5uM trimethyltin chloride (positive control). Plates were sealed to prevent evaporation and foil covered to reduce light exposure and kept in a 28C incubator. Embryos were statically exposed until 120 hpf. At 24 hpf, embryos were assessed for photomotor response using a custom photomotor response analysis tool (PRAT) and for developmental toxicity endpoints (MO24: mortality at 24 hpf, DP: developmental progression, SM: spontaneous movement, and NC: notochord distortion). At 120 hpf, locomotor activity was measured using Viewpoint Zebralab and assessed for 13 endpoints. Zebrafish acquisition and analysis program (ZAAP), a custom program designed to inventory, acquire, and manage zebrafish data, was used to collect developmental endpoints as either present or absent (i.e., binary responses were recorded). If mortality occurred for an embryo (at either 24 or 120 hpf), the non-mortality endpoints were not measured.

SMILES	outcome	AC50
O=C(O)C(F)(OC(F)(F)C(F)(F)C(F)(F)F)C(F)(F)F (centres undefined)	inactive	–
FC(F)(F)C(F)(C(F)(F)F)C(F)(F)C(F)(F)CC1CO1 (centres undefined)	inactive	–
O=C(O)C(F)(F)C(F)(F)C(=O)O	inactive	–
OCC(F)(F)OC(F)(F)C(F)(F)OC(F)(F)C(F)(F)OC(F)(F)CO	–	18 µM (active)
C=CC(=O)OCC(F)(F)C(F)F	–	23.3 µM (active)
O=C(O)C(F)(F)OC(F)(F)C(F)(F)OC(F)(F)F	inactive	–
O=C(O)C=CC(F)(C(F)(F)F)C(F)(F)F	inactive	–
OCC(F)(F)OC(F)(F)C(F)(F)OC(F)(F)C(F)(F)OC(F)(F)F	inactive	–
CC(O)C(F)(F)C(F)(F)F (centres undefined)	inactive	–
NC(=O)C(F)(F)C(F)(F)F	inactive	–
O=C(O)C(F)(F)OC(F)(F)C(F)(F)OC(F)(F)C(=O)O	inactive	–
OCC(F)(F)OC(F)(F)C(F)(F)OC(F)(F)CO	inactive	–
COC(=O)C(F)(F)C(F)(F)OC(F)(C(F)(F)F)C(F)(F)OC(F)=C(F)F (centres undefined)	–	22.2 µM (active)
O=S(=O)(F)C(F)(F)C(F)(F)C(F)(F)C(F)(F)C(F)(F)C(F)(F)C(F)(F)C(F)(F)F	inactive	–
